Measured values from PubChem BioAssay (Tox21).
Where “and” joins values, the source holds several entries; their conditions need not be identical. Identical values can stand only once. Records with an inconclusive call do not appear. Calls of active or inactive are those of the source. The call rests on the fitted dose curve; in most records, active means well fitted curve in the direction sought with a large enough effect in the repeat runs; inconclusive means weak or mixed curves; inactive means no such curve, though single readings can be large; an effect the other way counts as inactive or inconclusive.

Test: qHTS RealTime-Glo MT Cell Viability Assay in HEK293 cells - 16 hour (AID 1224872); further: nearly all actives have a fitted effect of over 50% in size; on activity change, negative = cytotoxicity: top concentration of the series differs between compounds
Settings: RealTime-Glo luminescence; series mostly up to 76.8 µM; activity change, negative = cytotoxicity: at the top concentration
In short: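 Viability tracked continuously by luminescence as live cells reduce a prosubstrate for NanoLuc; HEK293 cells preincubated 5 h, compound-treated at 37 C, and read at 0, 8, 16, 24, 32 and 40 h.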
On the % scale 0 is the no-effect control and ±100 the full control effect; potency means the concentration at half of the fitted maximal effect.

| Compound | Potency | activity change, negative = cytotoxicity |
| --- | --- | --- |
| O=c1[nH]c2ccccc2n1CCCN1CCN(C(c2ccccc2)c2ccccc2)CC1 | 10.7 µM (active) | – |
| CC1=Nc2ccccc2C1(C)C | – | -17.7% (inactive) |
| CC(=O)[C@H]1CC[C@H]2[C@@H]3CCC4=CC(=O)CC[C@]4(C)[C@H]3CC[C@]12C | 15.4 µM (active) and 19.5 µM (active) | – |
| CCCc1ccc(OCC(=O)N2CCN(C(=O)COc3ccc(CCC)cc3OC)CC2)c(OC)c1 | 9.52 µM (active) | – |
| O=[N+]([O-])c1ccc(O)cc1C(F)(F)F | – | -25.6% (inactive) |
| OC[C@H]1O[C@H](O[C@H]2O[C@H](CO)[C@@H](O)[C@H](O)[C@H]2O)[C@H](O)[C@@H](O)[C@@H]1O | – | 9.81% (inactive) |
| CCCC(=O)OCOC(=O)C1=C(C)NC(C)=C(C(=O)OC)C1c1cccc(Cl)c1Cl (stereo not given) | – | 2.19% [at 35.3 µM] (inactive) |
| COc1cc(S(=O)(=O)O)c(C)cc1N=Nc1c(O)ccc2cc(S(=O)(=O)O)ccc12 | – | -3.53% (inactive) |
| CC[N+](CC)(CC)CCOc1ccc(/C=C/c2ccccc2)cc1 | – | -24.4% [at 35.3 µM] (inactive) |
| O=C(Nc1ccc2c(O)c(N=Nc3ccc(N=Nc4ccc(S(=O)(=O)O)cc4)cc3)c(S(=O)(=O)O)cc2c1)c1ccccc1 | – | -22.7% (inactive) |
| CCCC[P+](C)(CCCC)CCCC | – | -17.9% (inactive) |
| Nc1cc(Cl)c(O)c(Cl)c1 | – | -29.3% (inactive) |
| Clc1nnc(Cl)c2ccccc12 | – | -11.8% (inactive) |
| CCCCCCCCCCCC(=O)OCC(C)OC(=O)CCCCC(=O)O (stereo not given) | – | -0.768% [at 35.3 µM] (inactive) |
| CCOC(=O)c1ccc(C2CCC(NC[C@H](O)COc3ccc(O)c(NS(C)(=O)=O)c3)CC2)cc1 (stereo not given in full) | 20.2 µM (active) | – |
| Cc1c(C)c2c(c(C)c1O)CC[C@@](C)(CCC[C@H](C)CCC[C@H](C)CCCC(C)C)O2 | – | -15.4% (inactive) |
| Cc1ccc(C(=O)O)cc1 | – | 5.64% (inactive) |
| COc1ccc2c(c1)c(CC(=O)OC/C=C(\C)CC/C=C(\C)CCC=C(C)C)c(C)n2C(=O)c1ccc(Cl)cc1 | – | -28.2% [at 35.3 µM] (inactive) |
| C=CC(=O)Nc1cc2c(Nc3ccc(F)c(Cl)c3)ncnc2cc1OCCCN1CCOCC1 | 10.7 µM (active) | – |

| Compound | Potency | activity change, negative = cytotoxicity |
| --- | --- | --- |
| Cc1cc(C(C)(C)C)cc(C)c1CC1=NCCN1 | – | -8.31% [at 35.3 µM] (inactive) |
| CCCCN(CCCC)CC(O)c1cc(Cl)cc2c1-c1ccc(Cl)cc1/C2=C/c1ccc(Cl)cc1 (stereo not given) | – | -22.4% [at 35.3 µM] (inactive) |
| NC[C@H]1O[C@H](O[C@H]2[C@H](O[C@@H]3O[C@H](CO)[C@@H](O)[C@H]3O)C(O)[C@H](N)C[C@@H]2N)[C@H](N)[C@@H](O)[C@@H]1O (stereo not given in full) | – | 3.13% [at 6.97 µM] (inactive) |
| O=C(O)c1cc(O)c2ccccc2c1O | 38.9 µM (active) | – |
| CC(C)=CCNc1ncnc2c1ncn2[C@@H]1O[C@H](CO)[C@@H](O)[C@H]1O | – | -13.8% [at 35.3 µM] (inactive) |
| C[C@@H](O)[C@H](N)C(=O)O | – | -1.06% [at 15.8 µM] (inactive) |
| COC1=C(OC)C(=O)C(CCCCCCCCCCO)=C(C)C1=O | 2.39 µM (active) | – |
| CCCC(=O)OCCc1ccccc1 | – | -3.35% (inactive) |
| C#C[C@]1(OC(C)=O)CC[C@H]2[C@@H]3CCC4=C/C(=N/O)CC[C@@H]4[C@H]3CC[C@@]21CC | 23.9 µM (active) | – |
| CCOC(=O)Cn1cccc1-c1nc(-c2ccc(OC)cc2)c(-c2ccc(OC)cc2)s1 | – | -18.6% [at 35.3 µM] (inactive) |
| O=C1NC(=O)[C@@H]2CC=CC[C@H]12 | – | -2.51% (inactive) |
| Fc1ccc(C(c2ccc(F)cc2)N2CCNCC2)cc1 | – | -15.6% [at 35.3 µM] (inactive) |
| CC/C=C\CCCCCO | – | 0.0448% (inactive) |
| O=S(=O)(O)c1ccc(N=Nc2c(O)ccc3ccccc23)cc1 | – | -38.2% (inactive) |
| O=C(/C=C/c1ccccc1)OC/C=C/c1ccccc1 | – | -4.2% (inactive) |
| NC(=O)c1cccc([N+](=O)[O-])c1 | – | 2.77% (inactive) |
| C=Cc1cccc(C)c1 | inactive | – |
| CN1CCCCC1CCN1c2ccccc2Sc2ccc(S(C)=O)cc21 (stereo not given) | – | -19.3% [at 35.3 µM] (inactive) |
| CCCCCCCCCCCCOCCOCCOCCOCCOCCOCCOCCOCCOCCO | 6.01 µM (active) | – |

Test: qHTS RealTime-Glo MT Cell Viability Assay in HepG2 cells - 8 hour (AID 1224873); further: nearly all actives have a fitted effect of over 55% in size
Settings: RealTime-Glo luminescence; series mostly up to 76.8 µM; viability change, negative = cytotoxic: at the top concentration
In short: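 HepG2 cells (600/well) mixed with RealTime-Glo MT reagent, settled 5 h at 37 C/5% CO2 before compound addition. Nonlytic NanoLuc luminescence from viable-cell prosubstrate reduction read repeatedly during 40 h treatment at 37 C.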

| Compound | viability change, negative = cytotoxic | Potency |
| --- | --- | --- |
| CC1=Nc2ccccc2C1(C)C | 0.673% (inactive) | – |
| O=[N+]([O-])c1ccc(O)cc1C(F)(F)F | -19% (inactive) | – |
| OC[C@H]1O[C@H](O[C@H]2O[C@H](CO)[C@@H](O)[C@H](O)[C@H]2O)[C@H](O)[C@@H](O)[C@@H]1O | -0.735% (inactive) | – |
| CC[N+](CC)(CC)CCOc1ccc(/C=C/c2ccccc2)cc1 | -7.72% [at 35.3 µM] (inactive) | – |
| CCCC[P+](C)(CCCC)CCCC | 1.52% (inactive) | – |
| CCCCCCCCCCCC(=O)OCC(C)OC(=O)CCCCC(=O)O (stereo not given) | 3.08% [at 35.3 µM] (inactive) | – |
| Cc1c(C)c2c(c(C)c1O)CC[C@@](C)(CCC[C@H](C)CCC[C@H](C)CCCC(C)C)O2 | 2.72% (inactive) | – |
| Cc1ccc(C(=O)O)cc1 | 1.41% (inactive) | – |
| Cc1cc(C(C)(C)C)cc(C)c1CC1=NCCN1 | -5.13% [at 35.3 µM] (inactive) | – |
| NC[C@H]1O[C@H](O[C@H]2[C@H](O[C@@H]3O[C@H](CO)[C@@H](O)[C@H]3O)C(O)[C@H](N)C[C@@H]2N)[C@H](N)[C@@H](O)[C@@H]1O (stereo not given in full) | 2.91% [at 6.97 µM] (inactive) | – |
| O=C(O)c1cc(O)c2ccccc2c1O | – | 17.4 µM (active) |
| CC(C)=CCNc1ncnc2c1ncn2[C@@H]1O[C@H](CO)[C@@H](O)[C@H]1O | -8.13% [at 35.3 µM] (inactive) | – |
| C[C@@H](O)[C@H](N)C(=O)O | 1.46% [at 15.8 µM] (inactive) | – |
| CCCC(=O)OCCc1ccccc1 | -3.29% (inactive) | – |
| C#C[C@]1(OC(C)=O)CC[C@H]2[C@@H]3CCC4=C/C(=N/O)CC[C@@H]4[C@H]3CC[C@@]21CC | -23.3% [at 35.3 µM] (inactive) | – |
| O=C1NC(=O)[C@@H]2CC=CC[C@H]12 | 2.34% (inactive) | – |
| Fc1ccc(C(c2ccc(F)cc2)N2CCNCC2)cc1 | -0.163% [at 35.3 µM] (inactive) | – |
| CC/C=C\CCCCCO | 3.08% (inactive) | – |
| O=C(/C=C/c1ccccc1)OC/C=C/c1ccccc1 | -17.4% (inactive) | – |
| NC(=O)c1cccc([N+](=O)[O-])c1 | 0.226% (inactive) | – |
| C=Cc1cccc(C)c1 | – | inactive |
| CN1CCCCC1CCN1c2ccccc2Sc2ccc(S(C)=O)cc21 (stereo not given) | 5.58% [at 35.3 µM] (inactive) | – |
